{
  "source": "PubChem BioAssay (Tox21)",
  "note": "Results filed as inconclusive are left out. The source made the active and inactive calls. Calls come from the whole dose curve; as a rule, active = well fitted inhibition curve with a large enough effect in the signal ratio in the repeat runs (not every such curve was filed as active); inconclusive = weak or mixed curves, or effect the other way; inactive = no such curve, though single readings can be large or run the other way; the % refers to the signal ratio. Positions of bridges follow the written chain, without caps; N, C: chain ends. Non-standard residues stand in square brackets, D forms with d. Residues, ends and D or L forms follow the SMILES beside them. hArg = N=C(N)NCCCC[C@H](N)C(=O)O; Mpa = O=C(O)CCS",
  "data": [
    {"target": "Glucocorticoid receptor (Homo sapiens) (UniProt P04150)", "sequence (P04150 whole entry, looked up)": "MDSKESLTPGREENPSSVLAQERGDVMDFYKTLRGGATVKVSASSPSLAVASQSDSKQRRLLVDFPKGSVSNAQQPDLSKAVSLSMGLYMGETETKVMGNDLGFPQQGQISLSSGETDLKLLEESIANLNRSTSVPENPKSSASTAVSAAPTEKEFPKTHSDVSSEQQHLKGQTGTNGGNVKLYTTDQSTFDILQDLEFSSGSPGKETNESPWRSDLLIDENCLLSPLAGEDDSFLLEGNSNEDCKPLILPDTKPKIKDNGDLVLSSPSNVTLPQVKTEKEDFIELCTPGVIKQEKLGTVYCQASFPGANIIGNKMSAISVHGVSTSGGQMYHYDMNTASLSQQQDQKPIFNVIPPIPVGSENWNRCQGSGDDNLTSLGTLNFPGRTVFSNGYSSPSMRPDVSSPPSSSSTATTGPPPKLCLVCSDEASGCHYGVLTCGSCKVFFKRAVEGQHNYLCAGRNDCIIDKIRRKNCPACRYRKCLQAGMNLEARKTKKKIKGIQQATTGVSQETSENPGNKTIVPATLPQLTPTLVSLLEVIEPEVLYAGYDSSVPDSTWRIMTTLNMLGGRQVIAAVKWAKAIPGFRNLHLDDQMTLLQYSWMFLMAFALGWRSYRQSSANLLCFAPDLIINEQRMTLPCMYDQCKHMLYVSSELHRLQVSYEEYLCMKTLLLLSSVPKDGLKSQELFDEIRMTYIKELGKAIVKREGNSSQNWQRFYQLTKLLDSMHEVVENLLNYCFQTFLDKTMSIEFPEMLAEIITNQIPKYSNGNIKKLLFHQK", "assay": "qHTS assay to identify small molecule antagonists of the glucocorticoid receptor (GR) signaling pathway (AID 720692); note: % is set by controls: 0 for no effect and ±100 for the full control effect", "details": "GR-bla HeLa, beta-lactamase FRET ratio, dexamethasone-stimulated, 18 h; series mostly up to 58.5 µM; activity change, negative = inhibition: at the top concentration", "excerpt": "U.S. Tox21 Program National Center for Advancing Translational Sciences [NCATS] NIH Chemical Genomics Center [NCGC] U.S. Environmental Protection Agency [EPA] National Institutes of Environmental Health Sciences [NIEHS] National Toxicology Program [NTP] U.S. Food and Drug Administration [FDA] Tox21 Assay Overview: The Glucocorticoid receptor (GR) is one of the members of the nuclear receptor family of ligand-dependent transcription factors. GR plays a critical role in carbohydrate, protein and lipid metabolisms and programmed cell death. CellSensor GR-bla HeLa cell line (Invitrogen) contains a beta-lactamase reporter gene under the control of the glucocorticoid response element stably integrated into HeLa cells, a cervical cancer cell line that expresses glucocorticoid receptor. The activation of the reporter gene under culture conditions can be detected by fluorescence intensity. This cell line has been used to screen the Tox21 10K compound library and to identify the compounds that inhibit the GR signaling.\nTox21 Assay Protocol Summary: The GR-bla HeLa cells were dispensed at 1500 cells/5 ul/well in 1536-well black wall/clear bottom plates using a Multidrop Combi (ThermoFisher Scientific, Waltham, MA) dispenser. After the assay plates were incubated at a 37 C/5% CO2 incubator for 4 hours, 23 nL of compounds dissolved in DMSO, positive controls or DMSO only was transferred to the assay plate by a pintool station (Kalypsys, San Diego, CA), followed by addition of 1 uL of dexamethasone (5 nM, final concentration in the well). The plates were incubated at 37 C for 18 hours. After 1 uL of LiveBLAzerTM B/G FRET substrate was added using a Flying Reagent Dispenser (Aurora Discovery, San Diego, CA), the plates were incubated at room temperature for 2 hours, and fluorescence intensity was measured by an Envision plate reader (PerkinElmer, Shelton, CT).", "values": [
      {"smiles": "COc1ccc(CCO)cc1", "activity change, negative = inhibition": "-3.12% (inactive)"},
      {"smiles": "Cc1cccc(Cl)c1", "activity change, negative = inhibition": "-0.481% (inactive)"},
      {"smiles": "CCCCCCCCCCOC(C)=O", "activity change, negative = inhibition": "-0.791% (inactive)"},
      {"smiles": "C/C(CC(C)C)=N\\O", "activity change, negative = inhibition": "5% (inactive)"},
      {"smiles": "CCC(=O)CC", "activity change, negative = inhibition": "-0.0115% (inactive)"},
      {"smiles": "C[Si]1(C)O[Si](C)(C)O[Si](C)(C)O[Si](C)(C)O[Si](C)(C)O1", "activity change, negative = inhibition": "-0.611% (inactive)"},
      {"smiles": "CC1=C(C(=O)O)N2C(=O)[C@@H](NC(=O)[C@H](N)C3=CCC=CC3)[C@H]2SC1", "activity change, negative = inhibition": "-2.54% (inactive)"},
      {"smiles": "Cc1ccnc(N)c1", "activity change, negative = inhibition": "0.823% (inactive)"},
      {"smiles": "N[C@@H](CSCCCO)C(=O)O", "activity change, negative = inhibition": "11.1% (inactive)"},
      {"smiles": "O=C(Cn1ccnc1[N+](=O)[O-])NCc1ccccc1", "activity change, negative = inhibition": "-13% (inactive)"},
      {"smiles": "CCCCOC(=O)[C@H](C)O", "activity change, negative = inhibition": "-2.88% (inactive)"},
      {"smiles": "O=C(NCN1CCOCC1)c1cnccn1", "activity change, negative = inhibition": "-0.934% (inactive)"},
      {"smiles": "NC(=O)[C@@H]1CSSCCC(=O)N[C@@H](CCCCN=C(N)N)C(=O)NCC(=O)N[C@@H](CC(=O)O)C(=O)N[C@@H](Cc2c[nH]c3ccccc23)C(=O)N2CCC[C@H]2C(=O)N1", "note": "([Mpa][hArg]GDWPC-NH2; disulfide 1-7)", "activity change, negative = inhibition": "-14.8% (inactive)"},
      {"smiles": "N#Cc1ccccc1O", "activity change, negative = inhibition": "2.95% (inactive)"},
      {"smiles": "CC(S)C(C)S", "note": "(stereo not given)", "activity change, negative = inhibition": "24.3% [at 78.9 µM] (inactive)"},
      {"smiles": "C=CCCCCCCCC", "activity change, negative = inhibition": "2.11% [at 78.9 µM] (inactive)"},
      {"smiles": "CCCCCC/C=C/C(=O)OC", "activity change, negative = inhibition": "11.5% (inactive)"},
      {"smiles": "COC(=O)/C=C\\C(=O)O", "activity change, negative = inhibition": "-20.9% (inactive)"},
      {"smiles": "O=C1CCCCO1", "activity change, negative = inhibition": "-12.3% (inactive)"},
      {"smiles": "CCCCOCCOC(=O)COc1ccc(Cl)cc1Cl", "activity change, negative = inhibition": "2.52% (inactive)"},
      {"smiles": "CCCCCCCCCCCCCCC(=O)NC(CO)CCCCCCCCCCCCCC", "note": "(stereo not given)", "activity change, negative = inhibition": "-8.75% [at 78.9 µM] (inactive)"},
      {"smiles": "N[C@@H](Cc1ccc(O)cc1)C(=O)O", "activity change, negative = inhibition": "11.4% (inactive)"},
      {"smiles": "CC(C)(C)NC[C@H](O)COc1cccc2c1CCCC2=O", "activity change, negative = inhibition": "3% [at 27 µM] (inactive)"},
      {"smiles": "CCCCSCCCC", "activity change, negative = inhibition": "6.16% (inactive)"},
      {"smiles": "ONc1ccccc1", "activity change, negative = inhibition": "-6.73% [at 78.9 µM] (inactive)"},
      {"smiles": "Cc1cc(C)c(C(=O)O)c(C)c1", "activity change, negative = inhibition": "-0.44% (inactive)"},
      {"smiles": "CCCCCCCCCOC(=O)CCCCC(=O)OCCCCCCC", "activity change, negative = inhibition": "-0.938% (inactive)"},
      {"smiles": "CCCCCCCCCCCCCCCCCC#N", "activity change, negative = inhibition": "-1.9% [at 78.9 µM] (inactive)"},
      {"smiles": "O/N=C/C=N/O", "activity change, negative = inhibition": "-5.25% (inactive)"},
      {"smiles": "C/C=C(\\C)C(=O)OCCc1ccccc1", "activity change, negative = inhibition": "-0.703% (inactive)"},
      {"smiles": "CC(C)OC(=O)CCC(=O)OC(C)C", "activity change, negative = inhibition": "2.75% (inactive)"},
      {"smiles": "CC1(C)Cc2cccc(N)c2O1", "activity change, negative = inhibition": "6.52% (inactive)"},
      {"smiles": "CC(C)c1ccc(C=O)cc1", "activity change, negative = inhibition": "1.63% (inactive)"},
      {"smiles": "CCCCCC(C)O", "note": "(stereo not given)", "activity change, negative = inhibition": "2.93% (inactive)"},
      {"smiles": "O=C1CCC(=O)N1Cl", "activity change, negative = inhibition": "-1.29% (inactive)"},
      {"smiles": "CC1=C(C(=O)O)N2C(=O)[C@@H](NC(=O)[C@H](N)c3ccccc3)[C@H]2SC1", "activity change, negative = inhibition": "-1.31% (inactive)"},
      {"smiles": "CCC(C)C(C)=O", "note": "(stereo not given)", "activity change, negative = inhibition": "14.5% (inactive)"},
      {"smiles": "O=C(CN1CCNCC1)NC1CCCCC1", "activity change, negative = inhibition": "0.0032% (inactive)"},
      {"smiles": "CN1C[C@@H]2C[C@H]1CN2c1cc2c(cc1F)c(=O)c(C(=O)O)cn2C1CC1", "activity change, negative = inhibition": "22.7% (inactive)"},
      {"smiles": "CO/N=C(/C(=O)N[C@@H]1C(=O)N2C(C(=O)[O-])=C(C[n+]3ccn4ncccc43)CS[C@H]12)c1nsc(N)n1", "outcome": "inactive"}
    ]}
  ]
}
